A short description of assay [1]: A CellTox Green Cytotoxicity Assay to monitor cytotoxicity in HepG2 cells - 16 hour (AID 1224876). Further: nearly all actives have a fitted effect of over 45% in size. Further: potency means the concentration at half of the fitted maximal effect. Summed up: (§1)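 Cells and non-lytic dye reagent are dispensed together (600 HepG2 cells/well) and incubated 5 h before DMSO compound transfer. Kinetic fluorescence is then recorded in the same wells during 40 h at 37 C.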
The nature of assay [2]: qHTS RealTime-Glo MT Cell Viability Assay in HepG2 cells - 32 hour (AID 1224877). Further: nearly all actives have a fitted effect of over 55% in size. In a few lines:
(§2)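 Compound treatment began 5 h after plating HepG2 cells (600/well) with NanoLuc luciferase and prosubstrate. Plates stayed at 37 C for 40 h; luminescence was captured at six time points, 0 h through 40 h.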

Assay [3] is described as follows: A CellTox Green Cytotoxicity Assay to monitor cytotoxicity in HepG2 cells - 24 hour (AID 1224878). Further: nearly all actives have a fitted effect of over 45% in size. Further: potency means the concentration at half of the fitted maximal effect. In a few lines:
as §1

Assay [4] can be described thus: A CellTox Green Cytotoxicity Assay to monitor cytotoxicity in HepG2 cells - 40 hour (AID 1224879). Further: nearly all actives have a fitted effect of over 40% in size. Further: potency means the concentration at half of the fitted maximal effect. Summed up: as §1
Assay [5] can be described thus: qHTS RealTime-Glo MT Cell Viability Assay in HEK293 cells - 0 hour (AID 1224880). Further: top concentration of the series differs between compounds; nearly all actives have a fitted effect of over 45% in size. Summed up:
(§3)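 Real-time viability in HEK293: signal arises when living cells convert a prosubstrate for NanoLuc in the medium, so luminescence tracks viable cell number. Compound (23 nL, DMSO) added 5 h post-seeding; kinetic reads at 0–40 h, 37 C.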

A short description of assay [6]: A CellTox Green Cytotoxicity Assay to monitor cytotoxicity in HEK293 cells - 32 hour (AID 1224881). Further: nearly all actives have a fitted effect of over 40% in size. Further: potency means the concentration at half of the fitted maximal effect. In a few lines:
(§4)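 Cells (HEK293, 600/well) and dye reagent are dispensed together. After 5 h at 37 C, 23 nL compound is pinned in. Plates stay at 37 C for 40 h with fluorescence read at 0h, 8h, 16h, 24h, 32h and 40h.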

Assay [7] can be described thus: A CellTox Green Cytotoxicity Assay to monitor cytotoxicity in HepG2 cells - 0 hour (AID 1224882). Further: nearly all actives have a fitted effect of over 35% in size. Further: potency means the concentration at half of the fitted maximal effect. In a few lines: as §1
Assay [8] can be described thus: A CellTox Green Cytotoxicity Assay to monitor cytotoxicity in HepG2 cells - 32 hour (AID 1224883). Further: nearly all actives have a fitted effect of over 50% in size. Further: potency means the concentration at half of the fitted maximal effect. In a few lines: as §1
Assay [9] in a line: A CellTox Green Cytotoxicity Assay to monitor cytotoxicity in HEK293 cells - 8 hour (AID 1224884). Further: nearly all actives have a fitted effect of over 35% in size. Further: potency means the concentration at half of the fitted maximal effect. In a few lines: as §4
Assay [10] is described as follows: qHTS RealTime-Glo MT Cell Viability Assay in HepG2 cells - 16 hour (AID 1224885). Further: nearly all actives have a fitted effect of over 50% in size. In a few lines: as §2
Assay [11] in a line: qHTS RealTime-Glo MT Cell Viability Assay in HEK293 cells - 24 hour (AID 1224886). Further: top concentration of the series differs between compounds; nearly all actives have a fitted effect of over 50% in size. Summed up: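 Quantitative high-throughput screen of the Tox21 10K library in HEK293: cells and RealTime-Glo reagents plated together, compound added at 5 h, luminescence monitored through 40 h at 37 C.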
A short description of assay [12]: qHTS RealTime-Glo MT Cell Viability Assay in HEK293 cells - 8 hour (AID 1224887). Further: top concentration of the series differs between compounds; nearly all actives have a fitted effect of over 50% in size. In a few lines:
as §3

Assay [13] can be described thus: A CellTox Green Cytotoxicity Assay to monitor cytotoxicity in HEK293 cells - 16 hour (AID 1224888). Further: nearly all actives have a fitted effect of over 35% in size. Further: potency means the concentration at half of the fitted maximal effect. Summed up: as §4
The nature of assay [14]: qHTS RealTime-Glo MT Cell Viability Assay in HepG2 cells - 0 hour (AID 1224889). Further: nearly all actives have a fitted effect of over 50% in size. Summed up: as §2
Assay [15] is described as follows: A CellTox Green Cytotoxicity Assay to monitor cytotoxicity in HepG2 cells - 8 hour (AID 1224890). Further: nearly all actives have a fitted effect of over 45% in size. Further: potency means the concentration at half of the fitted maximal effect. In a few lines: as §1
Assay [16] in a line: qHTS assay to identify small molecule antagonists of the estrogen receptor alpha (ER-alpha) signaling pathway using the BG1 cell line in the presence of 0.1 nM 17-beta-estradiol - cell viability counter screen (AID 1259241). Further: nearly all actives have a fitted effect of over 40% in size. In a few lines: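 The cell line endogenously expresses full-length ER-alpha and carries four EREs driving luciferase. Cells are cultured 5 days hormone-free, treated 22 hr with compounds and 0.1 nM estradiol, then viability is read by fluorescence.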

Assay [17] is described as follows: qHTS assay to identify small molecule antagonists of the androgen receptor (AR) signaling pathway using the MDA cell line in the presence of 0.5 nM R1881 - cell viability counter screen (AID 1259242). Further: nearly all actives have a fitted effect of over 45% in size. In a few lines:
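Steps: plate MDA-kb2 cells, rest 5 hr at 37C without CO2; pin in compounds in DMSO; add R1881 to 0.5 nM final; incubate 16 hr; add CellTiter-Fluor, 30 min; read fluorescence.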

Assay [18] concerns the target Estrogen receptor (Homo sapiens) (UniProt P03372). Briefly: qHTS assay to identify small molecule antagonists of the estrogen receptor alpha (ER-alpha) signaling pathway using the BG1 cell line in the presence of 0.1 nM 17-beta-estradiol (AID 1259244). Further: nearly all actives have a fitted effect of over 50% in size. Summed up:
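Antagonist mode: compounds in DMSO are pinned onto VM7Luc4E2 reporter cells, 0.1 nM final 17beta-estradiol is added, and after 22 h at 37C luciferase luminescence is measured with ONE-Glo.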

Assay [19] in a line: qHTS assay to identify small molecule phospholipidosis (PLD) inducers (AID 1259344; active means well fitted curve in the direction sought with a large enough effect; an effect the other way counts as inactive or inconclusive). In a few lines: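 After 4 h attachment on collagen I, HepG2 cells were dosed with compound alongside LipidTOX Red, kept 24 h at 37 C, fixed, and imaged for lamellar phospholipid pits.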
Assay [20] deals with Androgen receptor (Homo sapiens) (UniProt P10275). Briefly: qHTS assay to identify small molecule antagonists of the androgen receptor (AR) signaling pathway using the MDA cell line in the presence of 0.5 nM R1881 (AID 1259243). Further: nearly all actives have a fitted effect of over 50% in size. Summed up: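 Stably transfected MDA-kb2 cells express luciferase from an MMTV promoter bearing both AR and GR response elements. Compounds plus 0.5 nM R1881 (final) were incubated 16 hr at 37C without CO2, then luminescence measured.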
Chain of Androgen receptor (Homo sapiens) (P10275 whole entry, looked up): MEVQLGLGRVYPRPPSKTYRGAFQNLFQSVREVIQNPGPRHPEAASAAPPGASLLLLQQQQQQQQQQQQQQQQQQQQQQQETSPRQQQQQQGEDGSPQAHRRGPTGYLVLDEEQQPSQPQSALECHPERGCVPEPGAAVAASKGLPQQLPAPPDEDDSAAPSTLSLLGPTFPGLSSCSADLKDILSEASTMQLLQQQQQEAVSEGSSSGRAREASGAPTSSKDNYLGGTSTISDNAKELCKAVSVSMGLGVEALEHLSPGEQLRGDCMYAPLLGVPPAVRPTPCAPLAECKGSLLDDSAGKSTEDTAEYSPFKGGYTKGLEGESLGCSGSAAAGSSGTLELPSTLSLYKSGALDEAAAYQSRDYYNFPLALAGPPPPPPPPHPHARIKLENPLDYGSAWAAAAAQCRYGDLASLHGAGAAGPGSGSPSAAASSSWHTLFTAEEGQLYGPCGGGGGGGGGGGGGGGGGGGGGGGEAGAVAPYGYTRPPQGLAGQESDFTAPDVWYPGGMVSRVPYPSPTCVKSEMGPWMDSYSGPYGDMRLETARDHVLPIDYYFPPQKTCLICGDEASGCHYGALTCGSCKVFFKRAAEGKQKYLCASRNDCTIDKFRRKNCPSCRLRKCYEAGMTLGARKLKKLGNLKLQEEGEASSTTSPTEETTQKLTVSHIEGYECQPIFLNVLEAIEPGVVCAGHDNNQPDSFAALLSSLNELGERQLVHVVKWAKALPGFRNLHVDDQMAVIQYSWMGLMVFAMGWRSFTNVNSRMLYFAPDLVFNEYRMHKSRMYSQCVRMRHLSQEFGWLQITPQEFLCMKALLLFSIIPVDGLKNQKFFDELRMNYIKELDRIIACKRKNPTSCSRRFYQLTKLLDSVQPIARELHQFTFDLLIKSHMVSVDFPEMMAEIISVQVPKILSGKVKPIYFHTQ

Values without a mark were called inactive. Results filed as inconclusive are left out. Active and inactive are the calls of the source. Unless noted, the call rests on the fitted dose curve; in most records, active means well fitted curve in the direction sought with a large enough effect in the repeat runs; inconclusive means weak or mixed curves; inactive means no such curve, though single readings can be large; an effect the other way counts as inactive or inconclusive.

Chain of Estrogen receptor (Homo sapiens) (P03372 whole entry, looked up): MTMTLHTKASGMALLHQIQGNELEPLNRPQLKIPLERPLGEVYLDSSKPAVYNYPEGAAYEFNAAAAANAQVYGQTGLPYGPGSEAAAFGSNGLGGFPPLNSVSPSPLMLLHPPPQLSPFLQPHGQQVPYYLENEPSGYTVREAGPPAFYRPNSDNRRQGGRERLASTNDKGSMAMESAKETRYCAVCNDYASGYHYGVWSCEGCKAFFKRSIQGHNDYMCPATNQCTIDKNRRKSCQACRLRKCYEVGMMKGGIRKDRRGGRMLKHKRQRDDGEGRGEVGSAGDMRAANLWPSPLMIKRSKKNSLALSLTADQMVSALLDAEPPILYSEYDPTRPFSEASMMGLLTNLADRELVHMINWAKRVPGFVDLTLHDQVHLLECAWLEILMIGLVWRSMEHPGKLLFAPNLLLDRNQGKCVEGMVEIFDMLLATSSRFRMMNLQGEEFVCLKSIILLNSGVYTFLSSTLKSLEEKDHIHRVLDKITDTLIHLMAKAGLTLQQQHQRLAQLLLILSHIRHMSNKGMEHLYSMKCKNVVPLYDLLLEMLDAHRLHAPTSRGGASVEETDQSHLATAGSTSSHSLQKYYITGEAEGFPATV

For the molecule `CCCCCCCCCOC(=O)CCCCC(=O)OCCCCCCC`, the Potency was 24.5 µM (active) in assay [1]; 24.5 µM (active) in assay [3]; 24.5 µM (active) in assay [4]; 24.5 µM (active) in assay [6]; 27.5 µM (active) in assay [7]; 24.5 µM (active) in assay [8]. For the same molecule, the figures for the Potency in assay [9], in assay [13] and in assay [15] were 38.9 µM (active), 27.5 µM (active) and 38.9 µM (active), respectively. Further, the outcome in assay [2], in assay [10] and in assay [16] was inactive. Moreover, the Potency entry in assay [5], in assay [11], in assay [12] and in assay [14] was “inactive” in each case.
For the molecule `CCCCCc1cccc(=O)o1`, the Potency entry in assay [1], in assay [3], in [4], in assay [5], in [6] and in [7] was “inactive” throughout. In addition, the Potency entry in [8], in assay [9], in [11], in assay [12], in [14] and in assay [15] was “inactive” each time. The call in assay [2], in [10], in [16], in assay [17] and in [18] was inactive.
On to `C/C(CC(C)C)=N\O`, for which the Potency result in assay [1], in assay [3], in assay [4], in [5], in assay [6] and in [7] was “inactive” each time. The Potency result in assay [8], in assay [9], in [11], in assay [13], in assay [14] and in assay [15] was “inactive” each time. Also, the molecule was called inactive in [2], in assay [10], in assay [16], in [17] and in assay [18].
For `CC(N)CCCC(C)(C)O` (stereo not drawn), the Potency result in assay [1], in assay [3], in assay [4], in assay [5], in [6] and in assay [7] was “inactive” each time. Besides, the Potency result in [8], in assay [9], in assay [11], in assay [13], in assay [14] and in assay [15] was “inactive” in each case. Also, the molecule was classed as inactive in [2], in assay [10], in [16], in assay [17] and in [19].
Take `Cc1ccnc(N)c1`: the Potency result in [1], in assay [3], in assay [4], in assay [5], in assay [6] and in [7] was “inactive” throughout. Besides, the Potency entry in [8], in [11], in [12], in assay [13], in [14] and in [15] was “inactive” in each case. Also, the call in assay [2], in [10], in [16] and in [17] was inactive.
Take `CC(S)C(C)S` (stereo not drawn): the Potency result in [1], in assay [3], in assay [4], in [5], in [6] and in [7] was “inactive” in each case. For the same molecule, the Potency entry in assay [8], in [9], in assay [11], in [12], in [13] and in [14] was “inactive” throughout. In addition, the Potency result in assay [15] and in assay [20] was “inactive” throughout. The molecule was called inactive in assay [2], in assay [10] and in assay [16].
As for `C=C(C)[C@@H]1CC=C(C)CC1`, the Potency entry in assay [1], in assay [3], in assay [4], in assay [5], in [6] and in assay [7] was “inactive” in each case. Besides, the Potency result in assay [8], in [9], in assay [11], in assay [13], in assay [14] and in assay [15] was “inactive” throughout. Also, the outcome in assay [2], in assay [10], in [16], in [17] and in [18] was inactive.
Take `Cc1c(Cl)cccc1Cl`: the Potency entry in assay [1], in assay [3], in [4], in assay [5], in [6] and in assay [7] was “inactive” throughout. The Potency result in assay [8], in [9], in assay [11], in [13], in [14] and in assay [15] was “inactive” each time. Besides, the result in [2], in assay [10], in assay [16] and in assay [18] was inactive.

Source of the values: PubChem BioAssay (Tox21).
